Assay outcomes from PubChem.
This excerpt belongs to a sample that is enriched for hits.
FECH block = inhibitors of human ferrochelatase; actives 3.3% (n = 20,000); calls only at 10 µM (by protocol); P22830; purified FECH, Ni-mesoporphyrin absorbance 550 nm;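 active means enzyme reaction rate more than 3 SD below the solvent-only control wells on the same plate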;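 further: lower slope than DMSO wells means FECH inhibition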
Target sequence (P22830 whole entry, looked up): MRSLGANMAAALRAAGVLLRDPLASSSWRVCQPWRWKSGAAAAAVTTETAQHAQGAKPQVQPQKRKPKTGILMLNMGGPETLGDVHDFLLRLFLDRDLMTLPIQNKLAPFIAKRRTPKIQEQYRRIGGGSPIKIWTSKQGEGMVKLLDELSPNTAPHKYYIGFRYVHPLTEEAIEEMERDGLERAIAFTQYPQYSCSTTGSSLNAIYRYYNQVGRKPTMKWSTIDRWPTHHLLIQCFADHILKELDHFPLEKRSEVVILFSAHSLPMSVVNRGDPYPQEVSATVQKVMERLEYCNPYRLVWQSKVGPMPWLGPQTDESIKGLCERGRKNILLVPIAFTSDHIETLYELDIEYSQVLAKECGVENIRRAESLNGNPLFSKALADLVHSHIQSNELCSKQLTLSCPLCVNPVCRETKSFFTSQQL
* hit, by the source's call; i = inactive; + = active, no number.

SMILES | FECH block
CC(C)C[C@@H](N)C(=O)N(C)Cc1nc(-c2ccccn2)no1 | i
O=c1c2c(nc3nc(CNc4ccccc4F)[nH]n13)CCC2 | i
O=C(NCCc1cnc[nH]1)c1ccc(CN2C(=O)CCn3nccc32)cc1 | i
O=C1CCC2(CCN1)CCN(C(=O)C/C=C/c1ccccc1)CC2 | i
Cc1cc(C)n2nc(CN(C(=O)c3ccc(F)cc3)c3ccc(Cl)cc3)nc2n1 | i
CNc1ncccc1C(=O)Nc1cccc(C(=O)NC(C)(C)C)c1C | i
COc1ccc(Nc2nc(N3CCOCC3)nc3c2cnn3-c2ccccc2)cc1 | i
CCc1c(C)nc2ncnn2c1Sc1ccc(NC(=O)c2ccc(OC)cc2)cc1 | i
Cc1cccnc1CC(C)NC(=O)c1c(Cl)c(C(F)(F)F)nn1C (centres undefined) | i
Cc1ccc(NCc2cc(=O)n3[nH]c(-c4ccc(C(C)(C)C)cc4)nc3n2)c(C)c1 | +
COc1cccc(-c2cc(N3CCN(S(=O)(=O)c4ccc(Br)cc4)CC3)ncn2)c1 | i
Cc1oc(-c2cccc(Cl)c2)nc1CSc1nc(C(F)(F)F)cc(=O)[nH]1 | i
COc1ccc(N2CCN(C(=O)c3nc4ccccc4n(C)c3=O)CC2)cc1 | i
CCc1c(C)nc2ncnn2c1Sc1ccccc1NC(=O)c1ccccc1C | i
CCC(=O)Nc1cc(Cl)ccc1C(=O)N1CCN2CCN(C)CC2C1 (centres undefined) | i
CCOc1ccccc1-c1nc(CSc2nc3c(c(=O)[nH]2)CCC3)c(C)o1 | i
Cc1cccc(-c2cc(N3CCN(S(=O)(=O)c4ccc(CC(C)C)cc4)CC3)ncn2)c1 | +
COc1ccc(CC(=O)N(Cc2nc3nc(C)cc(C)n3n2)c2ccccc2)cc1 | i
CCCCN(Cc1ccco1)C(=O)c1cn(CC)c2nc(C)ccc2c1=O | i
Cc1ccc(N(Cc2nc3nc(C)cc(C)n3n2)C(=O)c2ccc(C(C)(C)C)cc2)cc1 | +
CC(=O)Nc1cccc(S(=O)(=O)N2CCC3(CCCN(C)C3=O)C2)c1 (centres undefined) | i
O=c1cc(CN2CCCCC2)nc2nc(NCc3ccc(F)cc3)[nH]n12 | i
Cc1ccc(C)c(CN2CC(=O)N(Cc3ccc(Cl)cc3)c3ccccc3S2(=O)=O)c1 | +
C/C=C/CC(=O)N(CC)Cc1ccc(Cl)cc1 | i
Cc1ncc(-c2c(-c3ccccc3)ncn2CCN2CCCOC2=O)[nH]1 | +
SMILES | FECH block
Cc1cc(C)c2[nH]c(C)c(CC(=O)N3CCC4(CC3)NCCNC4=O)c2c1 | i
COc1ccc(CNc2nc3nc(CNc4ccc(Cl)cc4)cc(=O)n3[nH]2)cc1 | i
CC(C)C1CN(C(=O)CCC2=NNC(=O)CC2)CCCN1CC1CC1 (centres undefined) | i
O=C(NC1CCCCC1)c1nc[nH]c1C(=O)N1CCN(Cc2ccccc2)CC1 | i
CN(CCO)c1nc(Nc2ccc(Cl)cc2)c2cnn(-c3ccccc3)c2n1 | +
O=C(O)C1CC2(CCNCC2)CN1CCc1ccccc1 (centres undefined) | i
CC(C)C[C@@H](N)C(=O)NCc1nncn1C1CCCCC1 | i
O=C(CC1CCc2ccccc21)NCCc1csc(-c2ncccn2)n1 (centres undefined) | i
CC(=O)Nc1ccc(S(=O)(=O)NCCn2c(-c3ccc(C)cc3)nc3cccnc32)cc1 | i
CCCC(=O)Nc1cc(C)nn1-c1ncnc2c1cnn2-c1cccc(Cl)c1 | i
CSc1ccc(CNC(=O)COc2cc(C)nc(-c3ccc(C)cc3)n2)cc1 | i
CCc1nc2nc(C)[nH]n2c(=O)c1NC(=O)Nc1cccc(Cl)c1 | i
O=C(CN1CCN(Cc2ccccc2Cl)S1(=O)=O)Nc1ccc(F)cc1 | i
Cc1cccc(NC(=O)CN2CCN(Cc3ccc(F)cc3)S2(=O)=O)c1 | i
O=C(CN1c2ccc(Br)cc2-c2ccccc2S1(=O)=O)NC1CC1 | +
CC(c1cccc(-c2cccc3c(N)ccnc23)c1)N(C)C (centres undefined) | +
CCCCOc1ccc(S(=O)(=O)N2CCN(c3nc(C)cc(N4CCCC4)n3)CC2)cc1 | +
CCOc1ccccc1NC(=O)Nc1ccc(Sc2c(CC)c(C)nc3ncnn23)cc1 | i
COc1ccccc1Cn1c(CNS(=O)(=O)c2ccc(C(C)(C)C)cc2)nc2cccnc21 | +
CSc1nc(NCc2ccc3c(c2)OCO3)c(C#N)c(-c2ccccc2)n1 | i
Cc1ccc(-c2nc3cccnc3n2CCNS(=O)(=O)c2ccc(C)c(C)c2)cc1 | +
CCc1ccc2c(c1)-c1ccccc1S(=O)(=O)N2CC(=O)N1CCN(c2ccccc2)CC1 | i
CCC(=O)Nc1nc2n(n1)C(c1ccc(Cl)cc1)C=C(c1ccccc1)N2 (centres undefined) | i
Cc1cccc(CN2CCCN(CC(=O)Nc3cccc(Br)c3)S2(=O)=O)c1 | i
CCCC(=O)Nc1nc2n(n1)C(c1ccc(Cl)cc1)C=C(c1ccc(C)cc1)N2 (centres undefined) | +
SMILES | FECH block
O=c1c2c(nc3nc(CNc4ccc(F)cc4)[nH]n13)CCC2 | +
COc1cc(Cl)cc2c1OC=CC(C(=O)Nc1ccc(S(N)(=O)=O)cc1)=C2 | +
COCCNC(=O)C1CCN(c2ccc(-c3cccs3)nn2)CC1 | i
CCc1cc(Sc2ccccc2NC(=O)c2ccc(F)cc2)n2nc(C)nc2n1 | i
Fc1cccc(Nc2nc(N3CCOCC3)nc3c2cnn3-c2ccccc2)c1 | i
CCCC(=O)Nc1nc2n(n1)C(c1ccccc1Cl)C=C(c1ccccc1)N2 (centres undefined) | i
CCC(C)NC(=O)C1CCN(c2ccc(-c3ccccc3)nn2)CC1 (centres undefined) | i
Cc1cc(C)cc(S(=O)(=O)NCc2nc3cccnc3n2C)c1 | i
CC(C)(C)c1ccc(-c2nc3nc(CNc4ccc(Cl)cc4)cc(=O)n3[nH]2)cc1 | i
CC(C)SCCNC(=O)c1cc(Cn2ccc3ccccc32)[nH]n1 | i
CC(=O)c1cccc(NC(=O)CN2CCCN(Cc3ccc(C)cc3)S2(=O)=O)c1 | i
CCCNC(=O)c1[nH]cnc1C(=O)NC(c1ccccc1)c1ccccc1 | i
CCn1c(=O)n(CCOc2ccc(F)cc2)c(=O)c2cnc(-c3ccc(OC)cc3)nc21 | i
COc1ccc(S(=O)(=O)NCCn2c(-c3ccc(C)cc3)nc3cccnc32)cc1 | i
CCN(CC)CCNC(=O)C1CCN(c2ccc(-c3cccs3)nn2)CC1 | i
Cc1cccc(NCc2cc(=O)n3[nH]c(NCc4ccccc4)nc3n2)c1 | i
COc1ccc(CNc2nc3nc(CNc4ccc(F)cc4)cc(=O)n3[nH]2)cc1 | +
CCc1cc(Sc2ccc(NC(=O)Nc3cccc(OC)c3)cc2)n2nc(C)nc2n1 | i
O=C(NCc1ccccc1)c1nc[nH]c1C(=O)N1CCCC1 | i
CCCN(Cc1cccnc1)C(=O)c1cc(-c2ccccc2)nn1C | i
Cc1ccc(OCC(=O)Nc2cc(C)ccc2OCc2cc(=O)n3oc(C)cc3n2)cc1 | i
c1ccc2c(-n3cnnc3C3CCC3)cccc2c1 | i
Cc1cc(C)nc(N2CCN(C(=O)CSc3n[nH]c(C)n3)CC2)n1 | i
Cc1ccc(C)c(NC(=O)CN2CCN(Cc3ccccc3C)S2(=O)=O)c1 | i
